For 39 compounds, growth results are on record in PubChem BioAssay (NCI).

Structures are written as SMILES. Several values for one entry are separate records, joined by “and”; a condition that tells them apart may be missing. Identical values can stand only once. This is part of a sample that, as a whole, favours compounds with a hit. Of some 83,000 tested, about 20% had one in any assay.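 Single-concentration screen, 48 h exposure, 96-well plates. Endpoint: percent growth. Below 10 = active.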 Activity calls are given as the source filed them.

The subject of this experiment is MDA-MB-468 breast. As to the kind of experiment: NCI-60 one-dose screen, 48 h (100 = growth as untreated, 0 = no growth, -100 = all killed). Conditions: 10 µM unless noted.
For the compound `C=C1C(=O)O[C@H]2[C@H]1CC/C(COC(=O)NCc1ccc(Cn3c(=O)sn(CCCl)c3=O)cc1)=C\CC[C@@]1(C)O[C@@H]21`, the growth is 5.52% (active).

`Cn1cc(-c2nc(-c3c[nH]c4ncc(F)cc34)cs2)c2cccnc21`: the growth is -0.356% (active).

On to `CC(C)(C)c1cc(NC(=O)Nc2ccc(-c3cn4c5c(sc4n3)CCc3cn(CCCN4CCCCC4)cc3-5)cc2)no1`, for which the growth is -76% (active).

Turning to `CCCCCCCCCCCCCCCCCCOc1ccccc1CC(=O)NCC[N+](C)(C)C`, the growth is 19% (inactive).

With `Cc1ccc(C(=O)Nc2ccc(CN3CCN(C)CC3)c(C(F)(F)F)c2)cc1C#Cc1cncc2ncccc12`, the growth was 37.3% (inactive).

Turning to `O=C1c2ccccc2C(=O)c2c([N+](=O)[O-])ccc(Cl)c21`, the growth was -5.53% (active).

`COc1cc2nc(N3CCC[C@@H](NC(=O)C4COc5ccccc5O4)C3)nc(N)c2cc1OC` (some centres undefined): the growth is 108% (inactive) and 103% (inactive).

Regarding `COc1ccc(C2=NNC(c3sc(Cl)nc3Cl)C2)cc1` (centres undefined), the growth was 70% (inactive).

Turning to `CCCCCCCCCCCC[n+]1ccc(C(N)=O)cc1`, the growth is -42.1% (active).

Take `CC(=O)N1N=C(C2C(=O)N(C)C(=O)N(C)C2=O)CC1c1ccccc1C(=O)O` (centres undefined): the growth was 114% (inactive).

`COc1ccccc1OCC(O)CO` (centres undefined): the growth is 114% (inactive) and 92.9% (inactive).

Regarding `Cc1cc(-c2nc3ccccc3s2)ccc1NC(=O)COc1ccc(Cl)cc1`, the growth was -39% (active).

Consider `N=C1N=C(N)CS1`, for which the growth was 103% (inactive).

With `CCCc1nc(C(C)(C)O)c(C(=O)O)n1Cc1ccc(-c2ccccc2-c2nn[nH]n2)cc1`, the growth is 112% (inactive).

Take `CN1CCN(c2ccc(Nc3nc(NCCNC(=O)c4ccccc4)c4sccc4n3)cc2)CC1`: the growth is 45.3% (inactive).

As to `COc1cccc(-c2nc3sccn3c2-c2ccnc(NCCNS(=O)(=O)c3c(Cl)cccc3Cl)c2)c1`, the growth was 56.8% (inactive).

Take `C=C(C)[C@@H]1CC[C@]2(C(=O)N3CCOCC3)CC[C@]3(C)[C@H](CC[C@@H]4[C@@]5(C)C/C(=C/c6ccncc6)C(=O)C(C)(C)[C@@H]5CC[C@]43C)[C@@H]12`: the growth was 21.4% (inactive).

With `Cc1cnc([C@]23CC[C@@H](C)[C@H](C)[C@H]2C2=CC[C@@H]4[C@@]5(C)Cc6c([nH]c7ccccc67)C(C)(C)[C@@H]5CC[C@@]4(C)[C@]2(C)CC3)o1`, the growth is 90.6% [100 µM] (inactive).

`c1ccc2c(-c3nccs3)c[nH]c2c1`: the growth was 91.3% (inactive).

Consider `c1ccc(COc2ccc(Nc3ncnc4c3cnn4-c3ccccc3)cc2)cc1`, for which the growth is 93.1% (inactive).

As for `COc1cc(-c2nc(SCc3ccc(C)cc3)[nH]c(=O)c2C#N)ccc1OCc1ccccc1`, the growth is 87.3% (inactive).

As to `Cc1ccc2cccc(Oc3ccc(Nc4ncnc5onc(-c6ccccc6)c45)cc3)c2n1`, the growth is 86.8% (inactive).

As for `CC(=O)Oc1csc(N(C(C)=O)c2cc(C(=O)O)cc(C(=O)O)c2)n1`, the growth was 95.2% (inactive).

Turning to `C#CCOc1cccc(Nc2ncnc3cc(NC(=O)CCl)ccc23)c1`, the growth was -52.5% (active).

`O=C(Nc1ccc(Oc2cccc(Cl)c2)c(Cl)c1)c1cnccn1`: the growth is 0.426% (active).

Consider `N=c1c2ccccc2nc2n1CCCCC2`, for which the growth was 103% (inactive).

For the compound `O=C1NN(C(=O)c2ccccc2)C(c2ccc(Cl)c(Cl)c2)=C/C1=C\c1ccccc1[N+](=O)[O-]`, the growth is 53.9% [6.75 µM] (inactive).

As to `COc1cc2c(cc1OC)C(=O)C(Br)CC2` (centres undefined), the growth was 24.7% (inactive).

Consider `Nc1ccc2c(c1Br)Cc1ccccc1-2`, for which the growth is 111% (inactive).

For the compound `O=C(CS)Nc1ccc2ccccc2c1`, the growth is 108% (inactive).

As for `CN1CCN(S(=O)(=O)O[C@@H]2C(=O)N(c3cc4c5ccccc5ccc4c4ccccc34)[C@H]2c2ccc(F)cn2)CC1`, the growth is 90.8% (inactive).

For the compound `C[C@@H]1COCCN1c1cc(C2([S@](C)(=N)=O)CC2)nc(-c2ccnc3[nH]ccc23)n1`, the growth was 28.3% (inactive).

For `COC(=O)c1c(C)nc(Nc2nc3ccccc3s2)nc1-c1ccc(Cl)cc1Cl`, the growth is 104% (inactive).

`OC(c1ccccc1)(c1ccccc1)C(F)(F)F`: the growth is 113% (inactive).

Consider `CC[C@H](Nc1cc(C)nc(N)n1)c1nc2cccc(NCc3ccc(C(=O)NO)cc3)c2c(=O)n1-c1ccccc1`, for which the growth is -10.6% (active).

With `NC1=CC(=O)c2cccnc2C1=O`, the growth is -50.8% (active).

Turning to `Nc1c(C(=O)c2ccccc2)sc2nc(-c3cnccn3)cc(-c3cccs3)c12`, the growth was 111% (inactive).

Take `CC(=O)OC[C@H]1O[C@@H](n2c(=O)cc(N)[nH]c2=O)C(OC(C)=O)[C@@H]1OC(C)=O` (some centres undefined): the growth is 98.8% (inactive).

For `COc1cc(C2C=C(C)N=C3SC(C)=NN32)cc(OC)c1OC` (centres undefined), the growth is 106% (inactive).
